Source: PubChem BioAssay (EPA / NIEHS)
“And” between values parts separate entries of the source, which are not always exact repeats. Equal entries are not always repeated. Records with an inconclusive call do not appear. Some structures have more than one record in an assay (separate samples or runs), and their calls can disagree. The source made the active and inactive calls. The calls were made as follows, unless noted: active = hit-call score of the fitted dose curve at least 0.9, where 1 is the maximum; inactive = score below 0.9.

Legend:
[1] = read-out: Interleukin-1 alpha (IL1a), IL1A (gene 3552); experiment: BSK_LPS_IL1a: BioMAP Diversity Plus: LPS Assay for Interleukin-1 alpha (IL1a) Biomarker Activity (AID 2283080); conditions: primary human HUVEC with PBMC; actives raise or lower the signal
Procedure, shortened: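 Human umbilical vein endothelial cells co-cultured with peripheral blood mononuclear cells were LPS-stimulated and exposed to test chemicals for 24 h. IL-1 alpha was quantified by ELISA, with bidirectional curve fitting against DMSO as the negative control and baseline.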

[2] = read-out: Monocyte Chemoattractant Protein-1 (MCP1), CCL2 (gene 6347); experiment: BSK_LPS_MCP1: BioMAP Diversity Plus: LPS Assay for Monocyte Chemoattractant Protein-1 (MCP1) Biomarker Activity (AID 2283081); conditions: primary human HUVEC with PBMC; actives raise or lower the signal;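 as to AC50: secreted MCP-1 protein quantified by ELISA in culture supernatant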
Procedure, shortened: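 HUVEC plus PBMC co-culture (human primary cells, LPS system) exposed to test chemical for 24 h; MCP-1 measured by ELISA. Bidirectional curve fitting against DMSO baseline; parallel SRB total-protein staining flags overt cytotoxicity.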

[3] = BSK_LPS_PGE2: BioMAP Diversity Plus: LPS Assay for Prostaglandin E2 (PGE2) Biomarker Activity (AID 2283082); conditions: primary human HUVEC with PBMC; actives raise or lower the signal;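 as to AC50: secreted prostaglandin E2 measured by ELISA in LPS-stimulated co-culture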
Procedure, shortened: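 HUVEC plus PBMC co-culture stimulated with LPS; secreted PGE2 quantified by ELISA 24 h after chemical dosing. Activity fitted bidirectionally against DMSO as negative control and baseline; parallel SRB total-protein staining served as cytotoxicity check.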

[4] = read-out: Macrophage colony-stimulating factor (MCSF), CSF1 (gene 1435); experiment: BSK_LPS_MCSF: BioMAP Diversity Plus: LPS Assay for Macrophage colony-stimulating factor (MCSF) Biomarker Activity (AID 2283083); conditions: primary human HUVEC with PBMC; actives raise or lower the signal
Procedure, shortened: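 Human umbilical vein endothelial cells co-cultured with peripheral blood mononuclear cells were exposed to compound for 24 h. M-CSF levels were measured by ELISA, and bidirectional curve fitting used DMSO as the negative control and baseline.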

[5] = read-out: Tissue Factor, F3 (gene 2152); experiment: BSK_LPS_TissueFactor: BioMAP Diversity Plus: LPS Assay for Tissue Factor Biomarker Activity (AID 2283084); conditions: primary human HUVEC with PBMC; actives raise or lower the signal
Procedure, shortened: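 Human umbilical vein endothelial cells co-cultured with peripheral blood mononuclear cells were dosed and stimulated with LPS. Cell-surface CD142 was quantified by ELISA at 24 h. Activity was fitted bidirectionally against DMSO baseline.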

[6] = read-out: Tumor necrosis factor (Homo sapiens) (UniProt P01375); experiment: BSK_LPS_TNFa: BioMAP Diversity Plus: LPS Assay for Tumour Necrosis Factor alpha (TNFa) Biomarker Activity (AID 2283085); conditions: primary human HUVEC with PBMC; actives raise or lower the signal
Procedure, shortened: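 Human umbilical vein endothelial cells co-cultured with PBMC were exposed to test chemical and TNFa measured by ELISA 24 h after dosing. Bidirectional curve fitting was done relative to DMSO as negative control and baseline.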

[7] = read-out: Vascular cell adhesion molecule 1 (VCAM1), VCAM1 (gene 7412); experiment: BSK_LPS_VCAM1: BioMAP Diversity Plus: LPS Assay for Vascular cell adhesion molecule 1 (VCAM1) Biomarker Activity (AID 2283086); conditions: primary human HUVEC with PBMC; actives raise or lower the signal
Procedure, shortened: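 Human umbilical vein endothelial cells co-cultured with peripheral blood mononuclear cells under LPS stimulation were exposed to test chemical for 24 h. VCAM-1 levels were then measured by ELISA, with bidirectional curve fitting relative to DMSO as negative control and baseline.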

CD38, CD38 (gene 952) = experiment: BSK_SAg_CD38: BioMAP Diversity Plus: SAg Assay for CD38 Biomarker Activity (AID 2283087); conditions: primary human HUVEC with PBMC; actives raise or lower the signal
Procedure, shortened: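 Fluorescence ELISA of cell-surface CD38 served as the read-out, with either increase or decrease fitted against DMSO controls. Cells were a human umbilical vein endothelium plus PBMC co-culture under SEB/TSST-1 stimulation, measured 24 h after dosing.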

CD40, CD40 (gene 958) = experiment: BSK_SAg_CD40: BioMAP Diversity Plus: SAg Assay for CD40 Biomarker Activity (AID 2283088); conditions: primary human HUVEC with PBMC; actives raise or lower the signal
Procedure, shortened: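 Human umbilical vein endothelial cells co-cultured with PBMC; CD40 levels measured by ELISA with fluorescence read-out 24 h after chemical dosing. Gain or loss of signal fitted bidirectionally against DMSO baseline.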

CD69, CD69 (gene 969) = experiment: BSK_SAg_CD69: BioMAP Diversity Plus: SAg Assay for CD69 Biomarker Activity (AID 2283089); conditions: primary human HUVEC with PBMC; actives raise or lower the signal;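 as to AC50: cell surface CD69 protein quantified by ELISA with fluorescence detection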
Procedure, shortened: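 Primary human vascular co-culture (umbilical vein endothelium with peripheral blood mononuclear cells) exposed to test chemical for 24 h. CD69 levels quantified by fluorescence ELISA; DMSO served as negative control for bidirectional fitting.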

[8] = read-out: Monocyte Chemoattractant Protein-1 (MCP1), CCL2 (gene 6347); experiment: BSK_SAg_MCP1: BioMAP Diversity Plus: SAg Assay for Monocyte Chemoattractant Protein-1 (MCP1) Biomarker Activity (AID 2283090); conditions: primary human HUVEC with PBMC; actives raise or lower the signal
Procedure, shortened: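 MCP-1 levels in the endothelial–PBMC SAg co-culture were quantified by ELISA at 24 h post-dosing; both increases and decreases versus DMSO scored. Cytotoxicity monitored by SRB total protein in parallel cultures.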

[9] = read-out: E-selectin (Homo sapiens) (UniProt P16581); experiment: BSK_SAg_Eselectin: BioMAP Diversity Plus: SAg Assay for Eselectin Biomarker Activity (AID 2283091); conditions: primary human HUVEC with PBMC; actives raise or lower the signal
Procedure, shortened: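 HUVEC co-cultured with PBMC, compound dosed then read at 24 h; E-selectin measured by ELISA. Activity fitted bidirectionally against DMSO as negative control and baseline.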

[10] = read-out: Monokine induced gamma interferon (MIG), CXCL9 (gene 4283); experiment: BSK_SAg_MIG: BioMAP Diversity Plus: SAg Assay for Monokine induced gamma interferon (MIG) Biomarker Activity (AID 2283092); conditions: primary human HUVEC with PBMC; actives raise or lower the signal
Procedure, shortened: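 Endothelial cells and PBMC were co-cultured, exposed to test chemicals, and sampled 24 h later. MIG was measured by ELISA, and responses were fitted in both directions relative to DMSO.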

[11] = BSK_SAg_PBMCCytotoxicity: PBMC Cytotoxicity Assessment in the BioMAP Diversity Plus: SAg Assay (AID 2283093); conditions: primary human HUVEC with PBMC;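 also: PBMC viability measured as Alamar Blue reduction fluorescence at 546/580 nm; fitted both ways against DMSO so a hit may be loss or gain of signal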;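 as to AC50: PBMC superantigen activated with SEB plus TSST-1 one hour after compound addition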
Procedure, shortened: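 Compound added to 75,000 PBMC/well for 1 h; SEB and TSST-1 then added at 20 ng/mL final each; 90 h incubation; Alamar Blue 6 h; read 546/580 nm ex/em. Activity fitted bidirectionally relative to DMSO baseline.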

[12] = read-out: Interleukin-8 (IL8), CXCL8 (gene 3576); experiment: BSK_SAg_IL8: BioMAP Diversity Plus: SAg Assay for Interleukin-8 (IL8) Biomarker Activity (AID 2283094); conditions: primary human HUVEC with PBMC; actives raise or lower the signal
Procedure, shortened: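 Human umbilical vein endothelial cells co-cultured with peripheral blood mononuclear cells; IL-8 measured by ELISA 24 h after chemical dosing. Bidirectional concentration-response fitting used DMSO as negative control and activity baseline.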

[13] = BSK_SAg_Proliferation: Cell Proliferation Assessment in the BioMAP Diversity Plus: SAg Assay (AID 2283095); conditions: primary human HUVEC with PBMC;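 also: relative cell number as total protein by SRB absorbance in sub-confluent culture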
Procedure, shortened: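 Human umbilical vein endothelial cells co-cultured with peripheral blood mononuclear cells; total protein measured by sulforhodamine B staining (0.1% SRB after 10% TCA fixation), absorbance at 560 nm, at 96 h. Bidirectional fit against DMSO baseline.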

[14] = BSK_SAg_SRB: Viability Assessment in the BioMAP Diversity Plus: SAg Assay (AID 2283096); conditions: primary human HUVEC with PBMC;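 also: cells read one day after compound addition; hits may be either gain or loss of signal compared with DMSO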
Procedure, shortened: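 Total protein by sulforhodamine B staining, 24 h after dosing, in HUVEC–PBMC co-culture; DMSO-referenced bidirectional fitting.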

[15] = biological target: human CYP19A1, CYP19A1 (gene 1588) (UniProt P11511); experiment: NVS_ADME_hCYP19A1: NovaScreen (NVS) CYP450-related Enzyme Activity (ADME) Assay for human CYP19A1 (AID 2283098; active = hit-call score of the fitted dose curve at least 0.9, where 1 is the maximum;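 as to AC50: potency for inhibitors seen as loss of fluorescent enzyme signal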)
Procedure, shortened: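 Biochem, cell-free; recombinant enzyme + specific substrate; fluorescence intensity at 0.5 h post-dose; 10 uM duplicate primary, conc. series for actives; acetonitrile = negative control/baseline; positive and negative controls on every plate.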

[16] = biological target: human CYP2A6, CYP2A6 (gene 1548) (UniProt P11509); experiment: NVS_ADME_hCYP2A6: NovaScreen (NVS) CYP450-related Enzyme Activity (ADME) Assay for human CYP2A6 (AID 2283099; active = hit-call score of the fitted dose curve at least 0.9, where 1 is the maximum)
Procedure, shortened: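 Cell-free fluorescence readout of recombinant human CYP2A6 expressed in insect cells, read 0.5 h after dosing; loss of signal versus acetonitrile negative control. Primary screen in duplicate at 10 uM; actives re-run in concentration-response up to 20 uM.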

[17] = biological target: human CYP1A1, CYP1A1 (gene 1543) (UniProt P04798); experiment: NVS_ADME_hCYP1A1: NovaScreen (NVS) CYP450-related Enzyme Activity (ADME) Assay for human CYP1A1 (AID 2283100; active = hit-call score of the fitted dose curve at least 0.9, where 1 is the maximum)
Procedure, shortened: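 Cell-free fluorescence assay of recombinant human CYP1A1 activity with a specific substrate, read 1 h after dosing. Compounds were screened in duplicate at 10 uM, then hits tested in concentration-response up to 20 uM; acetonitrile served as baseline.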

Measured: AC50

Chain of E-selectin (Homo sapiens) (P16581 whole entry, looked up): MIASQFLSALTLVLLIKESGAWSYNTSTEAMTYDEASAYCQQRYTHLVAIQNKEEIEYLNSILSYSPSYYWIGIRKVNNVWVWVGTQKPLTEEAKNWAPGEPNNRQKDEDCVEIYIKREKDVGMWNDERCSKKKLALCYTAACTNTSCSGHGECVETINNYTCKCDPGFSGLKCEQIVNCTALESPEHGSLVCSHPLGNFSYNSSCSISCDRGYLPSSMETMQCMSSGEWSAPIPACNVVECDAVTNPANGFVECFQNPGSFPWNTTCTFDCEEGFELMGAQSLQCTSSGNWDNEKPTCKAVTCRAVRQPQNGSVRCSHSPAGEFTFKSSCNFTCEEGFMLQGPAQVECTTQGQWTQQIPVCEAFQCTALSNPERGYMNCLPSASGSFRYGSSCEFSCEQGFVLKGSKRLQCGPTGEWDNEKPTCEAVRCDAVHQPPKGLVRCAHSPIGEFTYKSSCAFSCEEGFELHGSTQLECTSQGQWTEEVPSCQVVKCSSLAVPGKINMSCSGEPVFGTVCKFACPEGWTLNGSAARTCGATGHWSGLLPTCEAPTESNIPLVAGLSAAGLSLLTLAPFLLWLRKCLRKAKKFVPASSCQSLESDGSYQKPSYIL
Chain of Tumor necrosis factor (Homo sapiens) (P01375 whole entry, looked up): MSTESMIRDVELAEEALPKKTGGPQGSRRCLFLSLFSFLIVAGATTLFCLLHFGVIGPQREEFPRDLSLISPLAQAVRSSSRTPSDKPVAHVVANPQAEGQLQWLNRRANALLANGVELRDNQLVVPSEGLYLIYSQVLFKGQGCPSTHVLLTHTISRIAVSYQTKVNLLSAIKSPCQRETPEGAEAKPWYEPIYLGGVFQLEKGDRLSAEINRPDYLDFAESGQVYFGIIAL
Chain of human CYP19A1, CYP19A1 (gene 1588) (P11511 whole entry, looked up): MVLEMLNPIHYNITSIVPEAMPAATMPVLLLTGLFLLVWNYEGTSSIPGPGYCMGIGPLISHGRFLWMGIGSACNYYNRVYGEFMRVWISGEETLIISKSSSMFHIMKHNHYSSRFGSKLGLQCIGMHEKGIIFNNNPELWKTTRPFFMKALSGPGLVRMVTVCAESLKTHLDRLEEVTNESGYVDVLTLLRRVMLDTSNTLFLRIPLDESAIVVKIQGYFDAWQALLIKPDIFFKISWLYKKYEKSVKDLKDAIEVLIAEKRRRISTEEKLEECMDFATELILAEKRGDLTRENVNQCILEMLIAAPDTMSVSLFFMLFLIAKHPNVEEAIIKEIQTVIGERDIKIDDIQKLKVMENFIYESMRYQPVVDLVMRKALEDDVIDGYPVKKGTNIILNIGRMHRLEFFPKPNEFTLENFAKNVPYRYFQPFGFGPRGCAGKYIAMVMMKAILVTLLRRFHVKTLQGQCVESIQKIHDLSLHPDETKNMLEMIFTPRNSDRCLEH
Chain of human CYP1A1, CYP1A1 (gene 1543) (P04798 whole entry, looked up): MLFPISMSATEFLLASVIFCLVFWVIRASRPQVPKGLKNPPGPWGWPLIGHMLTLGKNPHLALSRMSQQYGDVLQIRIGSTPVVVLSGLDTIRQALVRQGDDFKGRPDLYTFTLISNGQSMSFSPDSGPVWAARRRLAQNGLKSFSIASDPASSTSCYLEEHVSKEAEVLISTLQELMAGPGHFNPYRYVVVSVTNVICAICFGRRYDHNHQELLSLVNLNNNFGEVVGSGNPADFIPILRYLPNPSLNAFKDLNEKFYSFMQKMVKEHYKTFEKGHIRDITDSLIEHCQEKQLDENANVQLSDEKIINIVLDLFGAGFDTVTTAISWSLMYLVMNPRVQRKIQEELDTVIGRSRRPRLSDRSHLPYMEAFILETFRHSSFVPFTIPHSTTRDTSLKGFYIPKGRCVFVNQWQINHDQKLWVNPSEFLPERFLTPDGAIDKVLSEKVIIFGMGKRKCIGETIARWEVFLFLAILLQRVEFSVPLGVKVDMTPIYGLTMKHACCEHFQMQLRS
Chain of human CYP2A6, CYP2A6 (gene 1548) (P11509 whole entry, looked up): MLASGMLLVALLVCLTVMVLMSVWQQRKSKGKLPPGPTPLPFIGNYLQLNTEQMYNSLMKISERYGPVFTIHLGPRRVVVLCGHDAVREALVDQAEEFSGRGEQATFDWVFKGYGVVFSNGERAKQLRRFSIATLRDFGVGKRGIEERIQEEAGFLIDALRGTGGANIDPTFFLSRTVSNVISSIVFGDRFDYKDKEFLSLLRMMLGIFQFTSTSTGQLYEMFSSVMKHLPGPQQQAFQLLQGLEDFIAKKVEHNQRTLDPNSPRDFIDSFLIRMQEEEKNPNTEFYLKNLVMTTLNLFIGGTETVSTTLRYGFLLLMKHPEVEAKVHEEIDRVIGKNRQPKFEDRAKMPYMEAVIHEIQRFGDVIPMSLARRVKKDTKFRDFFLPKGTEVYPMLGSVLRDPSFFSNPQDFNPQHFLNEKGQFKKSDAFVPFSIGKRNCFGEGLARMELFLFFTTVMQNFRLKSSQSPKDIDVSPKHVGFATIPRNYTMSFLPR

COc1cc(OC)nc(NC(=O)NS(=O)(=O)c2cc(NC=O)ccc2C(=O)N(C)C)n1
not listed: [15] | [16] | [17]
inactive: all other assays above

OCCOc1ccccc1
not listed: [15] | [16] | [17]
inactive: all other assays above

Cc1cc(C)nc(NC(=O)NS(=O)(=O)c2ccccc2C(=O)OC2COC2)n1
active: [4] 331 nM
not listed: [15] | [16] | [17]
inactive: all other assays above

CCC(C)Nc1c([N+](=O)[O-])cc(C(C)(C)C)cc1[N+](=O)[O-] (stereo not given)
inactive: [1] | [2] | [3] | [5] | [6] | [8] | [10] | [14]
active: [4] 11100 nM | [7] 22.8 µM | CD38, CD38 (gene 952) 16.6 µM | CD40, CD40 (gene 958) 30.7 µM | CD69, CD69 (gene 969) 15.6 µM | [9] 11.9 µM | [11] 31.9 µM | [12] 20 µM | [13] 29600 nM

N#Cc1c(Cl)c(Cl)c(Cl)c(C#N)c1Cl
active: [1] 1.03 µM | [2] 1.16 µM | [3] 148 nM | [4] 924 nM | [5] 332 nM | [6] 134 nM | [7] 0.773 µM | CD38, CD38 (gene 952) 0.953 µM | CD40, CD40 (gene 958) 0.459 µM | CD69, CD69 (gene 969) 1.35 µM | [8] 1.68 µM | [9] 0.959 µM | [10] 1.83 µM | [11] 1.4 µM | [12] 1.74 µM | [13] 197 nM | [14] 2.27 µM | [15] 192 nM
inactive: [16]

Oc1ccc(Cl)cc1Cc1ccccc1
inactive: [15] | [17]
active: [1] 31.8 µM [middle of 6 runs] | [2] 32.5 µM [middle of 7 runs] | [4] 29.6 µM [middle of 7 runs] | [5] 33.6 µM [middle of 7 runs] | [6] 32 µM [middle of 7 runs] | [7] 32.5 µM [middle of 6 runs] | CD38, CD38 (gene 952) 33.6 µM [middle of 6 runs] | CD40, CD40 (gene 958) 29.4 µM [middle of 6 runs] | CD69, CD69 (gene 969) 32.7 µM [middle of 7 runs] | [8] 34.9 µM [middle of 7 runs] | [9] 32.5 µM [middle of 5 runs] | [10] 36.8 µM [middle of 7 runs] | [11] 27.2 µM [middle of 7 runs] | [12] 31.7 µM [middle of 7 runs] | [14] 29.4 µM [middle of 7 runs] | [15] 3.11 µM and 2.49 µM
